According to PubChem BioAssay:
A number with no mark means an inactive call. The source made the active and inactive calls.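 How the source made its calls: active means inhibition at or above 50% relative to wild type and mutant plate controls; inactive means inhibition below 50%.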

Test: loss of swimming-algae plug formation – whole organism, Chlamydomonas reinhardtii, WT vs cilia-less mutant, absorbance, 96-well, primary screen (AID 463189);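 further: 0% = wild type cc124 cells in DMSO and 100% = ciliumless bld1 mutant cells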
Settings: Chlamydomonas reinhardtii gravitaxis, OD600 absorbance, 2 days; at 10 µM; hits give high values

Row | Structure (SMILES) | inhibition
1 | CC(C)C1C2CCC(C2)C1N (stereo not given) | 3.56%
2 | Cn1c(=O)c2c(nc(/C=C/c3cccc(Cl)c3)n2C)n(C)c1=O | 18.1%
3 | CC(=O)Oc1ccccc1C(=O)O | -5.84%
4 | CN(C)S(=O)(=O)c1ccc2c(c1)/C(=C/c1cc3c([nH]1)CCCC3)C(=O)N2 | 4.39%
5 | CC(C)[C@@H]1NC(=O)[C@H](CCCCN)NC(=O)[C@@H](Cc2c[nH]c3ccccc23)NC(=O)[C@H](Cc2ccc(O)cc2)NC(=O)[C@H](C)N(C)C(=O)[C@H](Cc2ccccc2)NC1=O | 6.6%
6 | NC(N)=NC(=O)Cc1c(Cl)cccc1Cl | 4.12%
7 | S=C(Nc1ccccc1)Nc1nccs1 | 7.29%
8 | CN(C)C(=O)C(CCN1CCC(O)(c2ccc(Cl)cc2)CC1)(c1ccccc1)c1ccccc1 | -2.62%
9 | COc1cc(CNC(=O)CCCCCCC(C)C)ccc1O | -1.4%
10 | Oc1ccc(C2CNCCc3c2cc(O)c(O)c3Cl)cc1 (stereo not given) | -6.72%
11 | COc1ccccc1N1CCN(CCCCNS(=O)(=O)c2cccc3c(N(C)C)cccc23)CC1 | -0.327%
12 | O=C(Cc1ccc(Cl)c(Cl)c1)OCCN1CCCC1 | -10.1%
13 | Nc1nc(N)c2nc(CNc3ccc(C(=O)NC(CCC(=O)O)C(=O)O)cc3)cnc2n1 (stereo not given) | 10.5%
14 | CN[C@H](CC(=O)O)C(=O)O | 6.26%
15 | N.N.N.N.N.N.N.N.N.N.N.N.N.N.O.O.[Cl-].[Cl-].[Cl-].[Cl-].[Cl-].[Cl-].[Ru+4].[Ru+5].[Ru+5] | 97.5% (active)
16 | COc1cc2c(CCNC(C)=O)c[nH]c2cc1Cl | 4.11%
17 | C/C=C1\C(=O)CC2C3CCC4=CC(=O)CC[C@]4(C)C3CC[C@]12C (stereo not given in full) | 0.131%
18 | Oc1cc2c(cc1O)CN(C(=S)NCCc1ccc(Cl)cc1)CCC2 | 23.4%
19 | CC[N+](CC)(CC)CCOc1cccc(OCC[N+](CC)(CC)CC)c1OCC[N+](CC)(CC)CC | 3.26%
20 | CC(C)(C=O)Cc1cc(C(C)(C)C)c(O)c(C(C)(C)C)c1 | -3.35%

Row | Structure (SMILES) | inhibition
21 | COC(=O)c1c(-c2cc(OC)c(OC)c(OC)c2)c2ccc(OCc3ccccn3)cc2c(=O)n1-c1ccc(N)cc1 | 2.92%
22 | O=C1NC(=O)C(c2ccccc2[N+](=O)[O-])=C1Nc1ccc(O)c(Cl)c1 | 1.1%
23 | O=C(O)c1cc([N+](=O)[O-])ccc1NCCCc1ccccc1 | 9.38%
24 | O=C(O)CCCC[C@@H]1CCSS1 | 4.4%
25 | O=C(O)CN(CCOCCOCCN(CC(=O)O)CC(=O)O)CC(=O)O | 3.4%
26 | COc1ccccc1N1CCN(CCN(C(=O)c2ccc(I)cc2)c2ccccn2)CC1 | -3.47%
27 | Cn1cnc([N+](=O)[O-])c1Sc1ncnc2nc[nH]c12 | -2.23%
28 | CN1C(=O)CC[C@H]1c1cccnc1 | 4.07%
29 | NCCS | 8.28%
30 | CN(C)CCOC(=O)COc1ccc(Cl)cc1 | 5.22%
31 | NC(=NCc1ccc(Cl)c(Cl)c1)NC(=O)c1nc(Cl)c(N)nc1N | 7.67%
32 | COc1cc(C(=O)OCCCN2CCCN(CCCOC(=O)c3cc(OC)c(OC)c(OC)c3)CC2)cc(OC)c1OC | 9.83%
33 | CC1=C(CC(=O)O)c2cc(F)ccc2/C1=C\c1ccc(S(C)=O)cc1 (stereo not given) | 5.19%
34 | Nc1ccn([C@H]2CC[C@@H](CO)O2)c(=O)n1 | -7.35%
35 | C#CCN1C(C)=C(C(=O)OC)C(c2cccc([N+](=O)[O-])c2)C(C(=O)OCC)=C1C (stereo not given) | 4.14%
36 | Nc1nc(Nc2ccccc2)nc2c1ncn2[C@@H]1O[C@H](CO)[C@H](O)C1O (stereo not given in full) | -1.98%
37 | COc1ccccc1CNCCCCCCNCCCCCCCCNCCCCCCNCc1ccccc1OC | 126% (active)
38 | NC(N)=N[C@@H](CCC(=O)O)C(=O)O | 2.13%
39 | CCCCCCCCCCC/C=C\C(C)(C)/C=C\CCCC(=O)O | -1.7%
40 | Cc1cn([C@H]2C[C@@H](N=[N+]=[N-])[C@@H](CO)O2)c(=O)[nH]c1=O | -6.23%
